# From PubChem BioAssay
# Active and inactive are the calls of the source. No stated cut-off is given here; in the data, active means inhibition above about 44%; inactive means the rest.
# Molecular target: Steroidogenic factor 1 (Homo sapiens) (UniProt Q13285)
# Experiment: SF1 (NR5A1) inverse agonists, counter-screen for LRH-1 inverse agonist project, cell-based, luminescence, high throughput (AID 651614);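 further: cells cotransfected with StAR promoter reporter and SF1 expression vector; 0% = vehicle on cells with receptor and 100% = vehicle on cells lacking receptor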
# Conditions: cell-based SF1 luciferase reporter, at 3.6 µM, active compounds read high
# Steroidogenic factor 1 (Homo sapiens), sequence (Q13285 whole entry, looked up): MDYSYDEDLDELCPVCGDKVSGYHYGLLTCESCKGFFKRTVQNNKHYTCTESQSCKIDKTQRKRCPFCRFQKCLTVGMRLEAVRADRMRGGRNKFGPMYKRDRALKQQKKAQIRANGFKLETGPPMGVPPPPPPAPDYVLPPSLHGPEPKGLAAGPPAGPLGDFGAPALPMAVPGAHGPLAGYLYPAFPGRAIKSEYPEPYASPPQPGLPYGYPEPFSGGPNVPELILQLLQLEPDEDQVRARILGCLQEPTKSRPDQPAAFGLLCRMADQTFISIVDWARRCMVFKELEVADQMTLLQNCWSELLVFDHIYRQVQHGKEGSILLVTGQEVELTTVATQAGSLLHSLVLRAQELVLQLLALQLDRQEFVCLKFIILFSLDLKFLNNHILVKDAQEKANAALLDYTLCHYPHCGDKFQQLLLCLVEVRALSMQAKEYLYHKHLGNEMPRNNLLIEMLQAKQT
row,Structure (SMILES),inhibition
1,C[C@@H]1CN([C@@H](C)CO)S(=O)(=O)c2ccc(-c3ccc(C#N)cc3)cc2O[C@@H]1CN(C)Cc1ccccn1,48% (active)
2,Cc1onc(-c2ccccc2Cl)c1-c1nc(-c2ccncc2)no1,52.9% (active)
3,Cc1cc(C(=O)CSc2nnnn2C)c(C)n1CCc1ccc(F)cc1,48% (active)
4,Cc1cc(=O)oc2cc(O)cc(OCc3ccccc3)c12,45.2% (active)
5,Clc1ccc(Cn2ncc3c(NCc4ccccc4)ncnc32)cc1,51.4% (active)
6,NC(=S)N/N=C/c1ccc(-c2ccc([N+](=O)[O-])cc2)o1,44.5% (active)
7,COc1cc2c(cc1OC)-c1c(OC)c(OC)cc3ccnc(c13)C2=O,59% (active)
8,COc1ccc(NC(=O)CSc2nnc3ccc(-c4cccnc4)nn23)cc1OC,41.9% (inactive)
9,O=Cc1ccc(N2CCCCCC2)cc1,56% (active)
10,CC1(c2ccc3ccccc3c2)NC(=O)N(CC(=O)N2CCN(Cc3ccc(C#N)cc3)CC2)C1=O (stereo not given),62.4% (active)
11,CCOC(=O)c1ccc(N=Cc2cnc(N)nc2N)cc1,7.7% (inactive)
12,O=C(CSc1ncccc1-c1nc2ccccc2[nH]1)Nc1ccc2c(c1)OCCO2,5.63% (inactive)
13,CCOc1ccc(CCNC(=O)COC(=O)c2ccc(F)c(S(=O)(=O)N3CCOCC3)c2)cc1OCC,61.6% (active)
14,CCOc1cc(/C=N/Nc2nnc(C)n2N)ccc1O,22.2% (inactive)
15,COC(=O)c1ccc(NC(=O)CN2CCN(S(=O)(=O)c3cc(Cl)ccc3OC)CC2)cc1,57.5% (active)
16,O=C(O)c1c[nH]c2c([N+](=O)[O-])cccc2c1=O,29.6% (inactive)
17,Cc1cc(/C=N/n2cnnc2)c(C)n1-c1ccc(OCc2ccc(Cl)cc2)cc1,48.3% (active)
18,Cc1onc(-c2c(F)cccc2Cl)c1C(=O)c1ccc(F)cc1,46.2% (active)
19,Cc1[nH][nH]c(=O)c1N=Nc1ccc(S(N)(=O)=O)cc1,51.5% (active)
20,CCOc1cc(/C=C2\C(=N)N3N=C(C)SC3=NC2=O)ccc1OCCOc1cccc(OC)c1,40.2% (inactive)

row,Structure (SMILES),inhibition
1,O=C(N/N=C/c1ccc([N+](=O)[O-])s1)C(O)c1ccccc1 (stereo not given),62.2% (active)
2,O=C(C(Cl)c1ccccc1)N1CCOCC1 (stereo not given),54.5% (active)
3,COCCn1c(SCC(=O)Nc2ccc(C(C)=O)cc2)nnc1-c1ccco1,37.4% (inactive)
4,CC(=O)Oc1ccc2oc(=O)c3c(c2c1)CCCN3C(=O)CN1CCN(c2ncccn2)CC1,66.4% (active)
5,CC(=O)c1ccc(OC(C)C(=O)OCC(=O)NCCc2ccccc2)cc1 (stereo not given),40.7% (inactive)
6,CCCn1c2c(c(=N)c3c1CCC3)CCCC2,55% (active)
7,C/C(=N\NC(N)=S)C1(C)CCCCC1,53.3% (active)
8,Cc1ccc(NC(=O)CSc2nnc(CCCCCNC(=O)OC(C)(C)C)o2)c(C)c1,42.7% (inactive)
9,COc1cc(C(=O)NC2CCN(C)CC2)ccc1Nc1ncc2c(n1)N(CCc1ccccc1)CCC(=O)N2C,47.4% (active)
10,C#Cc1cccc(Nc2nc(NCCOC)nc3ccsc23)c1,57.4% (active)
11,Cc1nn(Cc2ccc(Cl)cc2)c(C)c1NC(=O)c1cc(C(C)C)on1,64.8% (active)
12,CC(=O)N1CCN(c2ccc(Oc3ccc([N+](=O)[O-])c(C(F)(F)F)c3)cc2)CC1,72.9% (active)
13,Cc1nnc(SCC(=O)Nc2ccc(Br)cc2)n(N)c1=O,32.1% (inactive)
14,C/C(=N\Nc1nc(C)c(C)s1)c1ccc([N+](=O)[O-])cc1,47.8% (active)
15,O=C(CN1C(=O)NC2(CCCCC2)C1=O)NCCc1c[nH]c2ccccc12,56.5% (active)
16,Cc1ccc(-n2nc(C)c(NC(=O)CCl)c2C)cc1C,66.8% (active)
17,CC(=O)Oc1ccc(-c2ccc(C(=O)Nc3cccc(S(=O)(=O)N4CCOCC4)c3)cc2)cc1,52.1% (active)
18,Cc1cc2oc(=O)cc(C)c2cc1NC(=O)CCl,57.7% (active)
19,O=C(OCC(=O)N1CCN(C(=O)COC(=O)c2ccc(O)cc2O)CC1)c1ccc(O)cc1O,61.2% (active)
20,CC1(C)CC(=O)C=C(c2cccs2)C1,57.8% (active)
